High-throughput results (PubChem BioAssay)
SRC3 TRFRET art: flags TR-FRET format artefacts in PPARgamma SRC-3 recruitment agonist screen; TR-FRET ratio at 8 µM; TR-FRET artefact counter-screen, PPARgamma/SRC-3 format; active compounds read high; hit rate 0.39% among 99,000; in the data active means TR-FRET ratio above about 2000
SRC1 TRFRET art: flags TR-FRET format artefacts in PPARgamma SRC-1 recruitment agonist screen; TR-FRET ratio at 8 µM; AID 1051; TR-FRET detection artefact counter-screen, emission ratio; active compounds read high; hit rate 0.34% among 99,000; in the data active means TR-FRET ratio above about 2300
PPARg SRC1 recr: PPARgamma-driven SRC-1 recruitment agonism; activation, % at 8 µM; hit rate 0.41% among 200,000; PPARgamma-SRC-1 coactivator recruitment biochemical assay; in the data active means activation above about 19%
PPARg SRC3 recr: agonists of human PPARgamma SRC-3 coactivator recruitment. P37231. biochemical PPARgamma/SRC-3 coactivator recruitment assay. activation, % at 8 µM. hit rate 0.26% among 200,000; in the data active means activation above about 23%
SRC2 TRFRET art: TR-FRET artefact, counter-screen to PPARgamma/SRC-2 agonist assay; active compounds read high; AID 1049; TR-FRET ratio at 8 µM; hit rate 0.4% among 200,000; in the data active means TR-FRET ratio above about 2000
PPARg SRC-2 ag: agonists of SRC-2 recruitment by human PPARgamma; PPARgamma LBD-SRC-2 recruitment, biochemical; activation, % at 8 µM; hit rate 0.34% among 200,000; AID 1032
PPARg SRC2 conf: confirmation of agonists of SRC-2 recruitment by human PPARgamma; activation, % at 8 µM; shares compounds with PPARg SRC3 recr; hit rate 52% among 790; biochemical SRC-2 recruitment by PPARgamma
PPARg SRC1 conf: human PPARgamma SRC-1 recruitment agonism, confirmation. shares compounds with PPARg SRC3 recr. PPARgamma–SRC-1 coactivator recruitment biochemical assay. activation, % at 8 µM. hit rate 43% among 790. AID 1300; in the data active means activation above about 20%
PPARg SRC3 ag: confirmation of agonists of SRC-3 recruitment by human PPARgamma | activation, % at 8 µM | AID 1301 | shares compounds with PPARg SRC3 recr | biochemical PPARgamma-SRC-3 coactivator recruitment, agonist mode | hit rate 29% among 790; in the data active means activation above about 24%
Hits are given with their value; n = inactive; x = no result shown. Shown are actives, neighbours in structure and some others; about 0.9% of the full set was active somewhere. Unless noted, no stated cut-off is given here; in the data, active means activation above about 22%; inactive means the rest.

SMILES	SRC3 TRFRET art	SRC1 TRFRET art	PPARg SRC1 recr	PPARg SRC3 recr	SRC2 TRFRET art	PPARg SRC-2 ag	PPARg SRC2 conf	PPARg SRC1 conf	PPARg SRC3 ag
COc1ccc2cc(C#N)c(SCC(=O)NNC(=O)Cc3ccccc3)nc2c1	x	x	31.8	n	2781	48.6	54.3	41.9	37.3
Cc1ccc2nc(-c3cccc(NC(=O)c4ccc5c(c4)OCCO5)c3)oc2c1	x	x	n	n	n	n	x	x	x
COC(=O)c1c(C(=O)OC)c2cc(C)ccn2c1Cl	x	x	n	n	n	n	x	x	x
CCn1c(=O)cc(SCC(=O)Nc2ccc(Cl)cc2)c2ccccc21	x	x	39	n	n	n	34	23	n
COc1ccccc1C1CC(c2ccccc2)=NN1C(=S)Nc1ccccc1 (stereo not drawn)	2517	3073	43	23	2595	37	70	51	44
N#Cc1cc(Oc2cccc3cccnc23)c(-n2nnc3ccccc32)cc1C#N	x	x	n	n	n	n	x	x	x
COC(=O)c1sccc1NC(=O)c1cc(-c2cccc(C)c2)nc2ccccc12	x	x	n	n	2058	25.9	n	n	n
CCOC(=O)C1(Cc2cccc(F)c2)CCN(C(=O)c2cnccn2)CC1	n	n	n	n	n	n	x	x	x
CCOC(=O)c1sc(NC(=O)CSc2nnc(C(C)C)n2C)nc1C	x	x	n	n	n	n	x	x	x
Cc1cn(S(=O)(=O)c2ccc(Br)c3ccccc23)cn1	x	x	30.8	51.9	2712	49.0	40.4	26.3	27.8
CC(C)NC(=O)NC(=O)COc1ccc(Br)cc1Br	n	n	n	n	n	n	x	x	x
COCC(=O)N(c1ccccc1)C(C)C(=O)OC (stereo not drawn)	n	n	n	n	n	n	x	x	x
O=C(c1ccco1)N1N=C(c2ccc(Br)cc2)CC1(O)C(F)(F)F (stereo not drawn)	n	n	23	n	2022	n	n	n	n
COc1cc2c(cc1OC)CN(CC(=O)NC(=O)NC1CCCCC1)CC2	n	n	n	n	n	n	x	x	x
O=C(CSc1nnc(COc2cccc3cccnc23)o1)N1CCc2ccccc21	x	x	20	n	n	n	n	n	n
CCCC(=Nc1ccc(N)cc1)C1=C(O)C(C(=O)OC)C(C)(C)CC1=O (stereo not drawn)	x	x	n	27	n	n	n	n	n
Cc1c(NC(=O)C(C)n2cc([N+](=O)[O-])cn2)c(=O)n(-c2ccccc2)n1C (stereo not drawn)	n	n	n	n	n	n	x	x	x
COc1ccc2c(Cl)c(C(N)=O)sc2c1	2550	2690	32.6	n	2210	36.6	36.0	25.4	24.6
O=C(CSc1nnc(-c2cccs2)n1-c1ccccc1)Nc1ccccc1	x	x	46	31	n	64	n	n	n
Cn1nc(-c2ccccc2)c(C(=O)Nc2ccc(Cl)cc2)c1Cl	x	x	n	n	n	n	x	x	x
Cn1cccc1/C=C1\Cc2ccccc2C1=O	n	2340	n	n	n	24	n	n	n
Cc1cc2cc(CNC(=O)c3ccc(S(=O)(=O)N4CCCC4)cc3)ccc2n1C	x	x	60.5	88.2	5041	83.5	100.1	84.3	59.0
O=c1c2cc(Cl)ccc2[nH]c(=S)n1Cc1cccs1	n	n	n	n	n	n	x	x	x
O=[N+]([O-])c1cc(Cc2ccccc2)cc(C=Nc2ccc(N3CCOCC3)cc2)c1O	2652	3128	51	39	2504	65	n	n	n
Fc1cccc(NC(=S)NNc2c3ccccc3nc3ccccc23)c1	2517	3530	45	n	2526	53	n	n	n
SMILES	SRC3 TRFRET art	SRC1 TRFRET art	PPARg SRC1 recr	PPARg SRC3 recr	SRC2 TRFRET art	PPARg SRC-2 ag	PPARg SRC2 conf	PPARg SRC1 conf	PPARg SRC3 ag
Cc1cc(SC(C)C(=O)O)nc2ccccc12 (stereo not drawn)	n	n	n	n	n	n	x	x	x
Nc1cc(=O)[nH]c(SCC(=O)Nc2cc(S(=O)(=O)N3CCOCC3)ccc2Cl)n1	n	n	n	n	n	n	x	x	x
CN(c1ccc(OCC(=O)OCC(=O)NCc2ccco2)cc1)S(=O)(=O)c1ccc2ccccc2c1	n	n	n	n	n	n	x	x	x
COCCN1CCN(Cc2cn[nH]c2-c2cc3ccccc3o2)CC1	n	n	n	n	n	n	x	x	x
CN(C(=O)c1ccc(COc2ccccc2Br)o1)c1ccccc1	n	n	n	n	n	n	x	x	x
CCOCCCNC(=S)N1CCC(NC(=O)C23CC4CC(CC(C4)C2)C3)CC1	n	n	n	n	n	n	x	x	x
COc1ccc2cc(-c3cc(C(=O)OCC(=O)NC4CCS(=O)(=O)C4)c4ccccc4n3)ccc2c1 (stereo not drawn)	n	n	n	n	n	n	x	x	x
COC(=O)c1cc2c(-c3ccccc3)c(C)c3ccccn3c-2c1C(=O)OC	x	x	n	29	n	n	n	n	n
O=C(Nc1nc2c(s1)CN(Cc1ccccc1)CC2)c1cccc(S(=O)(=O)N2CCc3ccccc32)c1	x	x	37	39	4126	n	50	41	30
O=c1c2cc(N3CCOCC3)ccc2[nH]c(=S)n1Cc1ccc(Cl)cc1	x	x	n	n	n	n	x	x	x
COc1cccc(CNC(=O)CSc2cc(=O)n(C)c3ccccc23)c1	n	2682	42	n	2371	23	36	25	24
Fc1ccc2nc(Nc3nc4cc5c(cc4s3)OCO5)sc2c1	n	n	n	n	n	n	x	x	x
CCN(CC)C(=O)c1sc2[nH]c(=S)n(-c3ccccc3)c(=O)c2c1C	x	x	n	n	n	27	n	n	n
CNc1cnn(-c2ccc(C)cc2)c(=O)c1Cl	x	x	n	n	n	n	x	x	x
COc1cc(/C=C(\C#N)C(=O)Nc2ccccc2C(=O)O)cc(Cl)c1OC	n	n	31	49	n	n	33	51	46
CCOc1ccc(CCNC(=O)CSc2nnnn2C)cc1OCC	n	n	n	n	n	n	x	x	x
COCCCNC(=O)CSc1c2c(nc3ccc(Cl)cc13)CCCC2	2277	2727	31	n	n	28	n	n	n
Cn1c(=O)cc(SCC(=O)NCC2CCCO2)c2ccccc21 (stereo not drawn)	x	x	45	78	2686	49	35	23	n
Cc1ccc(-c2nn(-c3ccccc3)cc2NC(=O)CCl)cc1	n	n	n	n	n	n	x	x	x
Oc1ccc(-c2n[nH]c(=S)n2Cc2ccco2)cc1	x	x	n	n	n	n	x	x	x
CC(C)c1nc2sc3c(=O)[nH]c(=S)[nH]c3c2c2c1CCC2	2640	2489	24	n	2507	33	23	n	n
Cn1c(-c2sc3cc(C(F)(F)F)cnc3c2-c2cccnc2)n[nH]c1=S	x	x	19	30	n	n	72	57	44
Cc1ccc(-n2c(-c3nn(C)cc3Cl)n[nH]c2=S)cc1	n	n	n	n	n	n	x	x	x
COc1c(C)cccc1C(=O)NC(=S)Nc1cccc2nsnc12	2881	2682	38.6	36.2	2472	30.0	90.4	70.7	60.4
